These results are taken from PubChem BioAssay (NCI).

Experiment in all cases: NCI-60 one-dose screen, 48 h (100 = growth as untreated, 0 = no growth, -100 = all killed)
What all share (conditions): 10 µM unless noted

Assay [1] concerns SK-MEL-2 melanoma.
Assay [2] has as its system EKVX NSCLC.
The test system of assay [3] is SN12C renal.
The test system of assay [4] is UO-31 renal.
Assay [5] deals with TK-10 renal.
The subject of assay [6] is ACHN renal.
The subject of assay [7] is CAKI-1 renal.
The test system of assay [8] is A498 renal.
Assay [9] has as its system CCRF-CEM leukemia.
Assay [10] has as its system MOLT-4 leukemia.
In assay [11] the test system is SR leukemia.
In assay [12] the test system is RPMI-8226 leukemia.
In assay [13] the test system is OVCAR-8 ovarian.
The test system of assay [14] is OVCAR-5 ovarian.
In assay [15] the test system is SK-OV-3 ovarian.
Assay [16] deals with IGROV1 ovarian.
For assay [17], the system named is OVCAR-3 ovarian.
The subject of assay [18] is HS 578T breast.
Assay [19] relates to NCI/ADR-RES ovarian.

Molecules are shown by their SMILES. About 83,000 compounds went through this panel and 20% of them were active in at least one assay; those are over-represented in the sample as a whole.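 Compound tested at a single concentration for 48 hours in 96-well plates; a percent growth value below 10 was scored as active.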 A number with no mark means an inactive call. The source made the active and inactive calls.

Turning to `CC1(C)CC[C@]23CC[C@]4(C)[C@H](CC[C@@H]5[C@@]6(C)C/C(=C/c7cccnc7)C(=O)C(C)(C)[C@@H]6CC[C@]54C)[C@H]2[C@H]1OC3=O`, the growth in assay [1] is 27.6% [100 µM]; in assay [2], 74.7% [100 µM]; in assay [3], 41.5% [100 µM]; in [4], 34.8% [100 µM]; in [5], 55% [100 µM]; in assay [6], 36.9% [100 µM]. Also, the growth in assay [7] is 40.6% [100 µM]; in assay [8] it was 31.5% [100 µM]; in [9], 19.3% [100 µM]; in [10], 19.4% [100 µM]; in assay [11], 42.4% [100 µM]; in [12], 11.3% [100 µM]. Besides, the growth in [13] was 42.4% [100 µM]; in [14] it was 79.7% [100 µM]; in assay [15] it was 64.6% [100 µM]; in assay [16], 66.8% [100 µM]; in assay [17] it was 49.3% [100 µM]; in assay [18], 54.6% [100 µM]. The growth in assay [19] is 50.1% [100 µM].

Take `Cc1cnc([C@]23CC[C@@H](C)[C@H](C)[C@H]2C2=CC[C@@H]4[C@@]5(C)Cc6c([nH]c7ccccc67)C(C)(C)[C@@H]5CC[C@@]4(C)[C@]2(C)CC3)o1`: the growth in assay [1] was 77.4% [100 µM]; in [2], 74% [100 µM]; in assay [3], 36.7% [100 µM]; in [4], 39% [100 µM]; in [5] it was 64.2% [100 µM]; in assay [6], 42.7% [100 µM]. Besides, the growth in assay [7] is 49.7% [100 µM]; in [8], 91.9% [100 µM]; in assay [9], 64% [100 µM]; in [10] it was 50.5% [100 µM]; in assay [11], 121% [100 µM]; in assay [12], 26.6% [100 µM]. The growth in assay [13] was 39.3% [100 µM]; in assay [14], 59.7% [100 µM]; in assay [15] it was 73.9% [100 µM]; in assay [16], 25.9% [100 µM]; in assay [17], 83.8% [100 µM]; in assay [18], 70.2% [100 µM]. In addition, in assay [19], the growth is 68.3% [100 µM].

Consider `C=C(C)[C@@H]1CC[C@]2(C(=O)OC)CC[C@]3(C)[C@H](CC[C@@H]4[C@@](C)(CCc5nn[nH]n5)[C@H](C(=C)C)CC[C@]43C)[C@@H]12`, for which the growth in assay [1] was -60.8% [100 µM] (active); in assay [2], 0.298% [100 µM] (active); in assay [3] it was -45.6% [100 µM] (active); in assay [4] it was -88.5% [100 µM] (active); in assay [5], 8.06% [100 µM] (active); in [6] it was 3.75% [100 µM] (active). Also, the growth in assay [7] is -17.2% [100 µM] (active); in assay [8] it was -61.5% [100 µM] (active); in [9] it was 1.92% [100 µM] (active); in assay [10], 0.832% [100 µM] (active); in [11], 21.7% [100 µM]; in assay [12], -0.796% [100 µM] (active). Besides, the growth in assay [13] was 7.09% [100 µM] (active); in assay [14] it was 5.88% [100 µM] (active); in assay [15], -2.47% [100 µM] (active); in assay [16], -8.32% [100 µM] (active); in [17] it was -60.4% [100 µM] (active); in assay [18] it was -31% [100 µM] (active). The growth in assay [19] was -7.5% [100 µM] (active).

With `C[C@H]1[C@H](C)CC[C@]2(C(=O)O)CC[C@]3(C)C(=CC[C@@H]4[C@@]5(C)C/C(=C/c6ccco6)C(=O)C(C)(C)[C@@H]5CC[C@]43C)[C@H]12`, the growth in assay [1] is -64% [100 µM] (active); in assay [2] it was -68.4% [100 µM] (active); in assay [3], -56% [100 µM] (active); in [4], -99.5% [100 µM] (active); in assay [5], -73.4% [100 µM] (active); in assay [6] it was -97.9% [100 µM] (active). The growth in [7] was -74.6% [100 µM] (active); in assay [8], -56.2% [100 µM] (active); in [9], -26.4% [100 µM] (active); in assay [10], -10.8% [100 µM] (active); in assay [11], 31.2% [100 µM]; in assay [12], -19.3% [100 µM] (active). The growth in assay [13] is -19% [100 µM] (active); in assay [14], -48.8% [100 µM] (active); in assay [15], -17.3% [100 µM] (active); in assay [16] it was -59.6% [100 µM] (active); in assay [17], -74.5% [100 µM] (active); in assay [18], -13.9% [100 µM] (active). Besides, the growth in assay [19] was -58.9% [100 µM] (active).

`NC(=O)c1cccc(-c2ccc(S(=O)(=O)Nc3ccc4c(c3)N(C(=O)C3CC3)CCC4)cc2)c1`: the growth in [1] was 7.54% (active); in assay [2], 67.1%; in [3] it was 52.1%; in assay [4], 82.2%; in assay [5], 77.8%; in [6] it was 79.2%. Further, the growth is 72.4% in assay [7]; 5.86% (active) in assay [8]; 33.5% in [9]; 57.8% in assay [10]; 50.5% in assay [11]; 43.7% in assay [12]. Moreover, the growth in assay [13] was 57%; in [14], 64.8%; in assay [15], 38.2%; in [16] it was 37.1%; in [17] it was 15.8%; in [18] it was 17.9%. Further, the growth in [19] is 104%.

Regarding `COC(=O)[C@]12CCC(C)(C)C[C@H]1C1=CC[C@@H]3[C@@]4(C)C/C(=C/c5cccnc5)C(=O)C(C)(C)[C@@H]4CC[C@@]3(C)[C@]1(C)CC2`, the growth in assay [1] is -70.3% [100 µM] (active); in assay [2], -44.8% [100 µM] (active); in [3], -51.4% [100 µM] (active); in assay [4], -81.6% [100 µM] (active); in assay [5], -35.9% [100 µM] (active); in [6], -61.1% [100 µM] (active). The growth was -15.4% [100 µM] (active) in assay [7]; -69.8% [100 µM] (active) in assay [8]; 2.85% [100 µM] (active) in assay [9]; -14% [100 µM] (active) in assay [10]; 47.7% [100 µM] in [11]; -38.4% [100 µM] (active) in assay [12]. Moreover, the growth in [13] was 0.407% [100 µM] (active); in assay [14] it was -19.5% [100 µM] (active); in [15] it was 7.52% [100 µM] (active); in assay [16], -34.2% [100 µM] (active); in assay [17], -1.73% [100 µM] (active); in assay [18], -18.5% [100 µM] (active). For the same molecule, in assay [19], the growth was -40.5% [100 µM] (active).

Turning to `O=C1Nc2ccccc2/C1=C/C(=O)c1ccc(N2CCCCC2)cc1`, the growth is 113% in assay [1]; 106% in assay [2]; 73.5% in assay [3]; 47.4% in assay [4]; 85.8% in assay [5]; 27.6% in assay [6]. Moreover, the growth is 63.8% in assay [7]; 95.8% in assay [8]; 5.19% (active) in assay [9]; -6.75% (active) in assay [10]; 16.9% in [11]; 26.9% in assay [12]. Further, the growth is 54.9% in assay [13]; 104% in assay [14]; 100% in assay [15]; 50% in [16]; 10.4% in assay [17]; 93.4% in [18]. For the same molecule, the growth in assay [19] is 90.3%.
